# Bioassay records from PubChem.
# mHTT-CaM PPI inh: mHTT-calmodulin interaction abrogation; P42858; AID 1671202; AlphaScreen His-mHTT/GST-CaM binding, luminescence; inhibition, % at 15 µM; 190,000 compounds, 3.6% hits;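 further: 0% = both proteins with DMSO and 100% = one protein alone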
# Pf apPOL block: Pf-apPOL DNA polymerase inhibition; Recombinant Pf-apPOL, molecular beacon fluorescence, 1.5 h; inhibition, % at 10 µM; 210,000 compounds, 0.25% hits
# * = called active by the depositor; · = no result given. Shown is part of a subset that was picked to be rich in hits. No stated cut-off is given here; in the data, active means inhibition above about 50%; inactive means the rest.
SMILES,mHTT-CaM PPI inh,Pf apPOL block
Cn1ccnc1SCC(=O)Nc1ccccc1F,1,10
COc1ccc(-c2n[nH]c(C)c2Oc2ccccc2)c(O)c1,32,-3
COc1cccc(N(C(C)=O)C2=C(NC3CCCCC3)C(=O)c3ccccc3C2=O)c1,62*,6
CN(C)S(=O)(=O)Oc1ccc(-c2noc(-c3ccc(Oc4cc(Cl)cc(Cl)c4)o3)n2)cc1,·,59*
COc1ccc(/C=C2\C(=O)c3ccccc3C2=C(C#N)C#N)cc1OC,92*,-1
Cc1ccccc1CNC(=O)Cc1cn(C)c2ncccc12,12,4
O=C(Nc1nnc(SCc2c(F)cccc2Cl)s1)c1cc(-c2ccco2)on1,18,61*
O=C1CN(S(=O)(=O)c2ccc3nc(-c4ccccc4)[nH]c3c2)CC(=O)N1CCc1ccccc1,14,8
COCCCNC(=O)c1cc2c(s1)CCN(C(=O)c1ccc(Cl)cc1)C2,-1,-1
Cc1ccc(C2=NN(C(=O)CN3CCOCC3)C(c3cc(C)ccc3C)C2)c(C)c1 (stereo unspecified),65*,-2
OCC(O)Cn1c2ccc(Br)cc2c2cc(Br)cc(Br)c21 (stereo unspecified),98*,3
CC(Oc1ccccc1F)C(=O)NCCCn1ncccc1=O (stereo unspecified),-16,-4
COc1ccc([C@H]2C[C@H](n3cc(-c4ccc(F)cc4)nn3)[C@@H](O)CN2Cc2cccs2)cc1,63*,-3
COc1ccc(Br)cc1C1=N/C(=C/c2ccccc2F)C(=O)O1,-2,-3
COc1ccc(CCCC(=O)Nc2ccc(Cl)cc2C)cc1,-2,1
O=C1CSC(c2cc3c(cc2Br)OCO3)N1C1CCCCC1 (stereo unspecified),0,-1
O=C(Cc1ccccc1)N1CCc2c(nc3cc(-c4ccccc4Cl)[nH]n3c2=O)C1,27,18
CCOc1cccc(C2Oc3ccccc3C3CC(c4cccs4)=NN32)c1O (stereo unspecified),50*,-4
N#CC1=C(N)Oc2n[nH]c(-c3ccccn3)c2C1c1ccco1 (stereo unspecified),91*,0
Cc1c(C(=O)N2CCN(c3ccc(F)cc3)CC2)sc2nc(-c3ccccc3)cn12,0,-2
CCCCOc1ccc(C(=O)Nc2ccc(N3CCCC3=O)cc2)cc1,88*,3
COc1cc(C2Nc3c(C)cccc3C3C=CCC32)cc(Br)c1OC (stereo unspecified),0,-2
O=[N+]([O-])c1ccccc1OCC(O)CN1CCN(c2cccc(Cl)c2)CC1 (stereo unspecified),23,-13
CCCS(=O)(=O)N1CCc2ccc(NC(=O)c3snnc3C)cc2C1,-12,-1
COc1ccc(Cl)cc1NC(=O)C1CCN(c2nccc(C)n2)CC1,-8,0
SMILES,mHTT-CaM PPI inh,Pf apPOL block
CC1(C(=O)NCc2cccnc2)CCC(=O)N1CCN1CCOCC1 (stereo unspecified),6,-4
CCC(=O)N1CCc2cc(Br)cc(S(=O)(=O)Nc3ccc(F)cc3)c21,8,0
CCCC1CCC2(CCCN2CCOC(=S)Nc2cccc(Cl)c2)CC1 (stereo unspecified),28,-4
Cc1ccc(C2CC(c3ccc(Br)cc3)n3ncnc3N2)cc1 (stereo unspecified),53*,-5
COc1ccc(C2C(C(C)=O)=C(O)C(=O)N2C)cc1 (stereo unspecified),2,-9
COC(=O)CNC(=O)NCCC1CCN(S(=O)(=O)c2ccc(C)cc2)CC1,39,-5
CC1=C(c2ccc(F)cc2)S(=O)(=O)N=C1N1CCCN(C(=O)CC(C)C)CC1,-4,-5
Cc1ccc(C(=O)N=C2SCCN2C(=O)c2ccc(C)s2)s1,87*,0
O=C(c1ccoc1)N1CCC(OCc2nc(-c3cccnc3)no2)CC1,2,-6
COc1cc([N+](=O)[O-])ccc1O,-5,·
Cc1c(Cl)cccc1N1CCN(C(=O)c2ccc(Cl)cc2)C(C)C1=O (stereo unspecified),4,-3
COc1cccc(C(=O)Nc2c3c(nn2-c2ccc(C)cc2C)CSC3)c1OC,50*,-3
CSc1ccccc1CN1CCC(CNC(=O)C(=O)Nc2cccnc2)CC1,-10,-3
CCOc1ccc(N2CC(CNS(C)(=O)=O)CC2=O)cc1 (stereo unspecified),-16,1
CCC1(CC)OC(c2cccc([N+](=O)[O-])c2)Nc2ccccc21 (stereo unspecified),28,5
Cc1ccc2nc3c(cc(C(=O)NCc4ccccc4)c(=N)n3Cc3ccco3)c(=O)n2c1,37,0
CC(O)(CNC(=O)C=Cc1ccc2c(c1)OCO2)c1ccco1 (stereo unspecified),2,1
COc1ccc(-c2csc(Nc3ncccc3C)n2)cc1C,26,5
COc1ccccc1NC(=O)c1cc2c(n1C)CCN(Cc1cccc(C)c1)C2,63*,-4
O=C1[C@H](Cc2ccccc2)NCCCC[C@@H](c2ccc(Cl)cc2)N1Cc1ccccc1,91*,-4
Cn1cccc1C(CNC(=O)c1ccccc1C(F)(F)F)N1CCCC1 (stereo unspecified),-14,-4
CCCN1CCN(c2ncc3c(n2)CCN(Cc2ccc(Br)cc2)C3)CC1,32,-4
COc1cc(C(=O)N2CCC(c3nc4cccnc4n3C)C2)ccc1C (stereo unspecified),2,-1
CN1C(=CC=Cc2cc[n+](CCO)c3ccccc23)Sc2ccccc21,95*,78*
CCCCSCCCNC(=O)CN1C(=O)/C(=C/c2ccccc2)Sc2ccccc21,-2,-12
SMILES,mHTT-CaM PPI inh,Pf apPOL block
CC(C)c1nc(N2CCCC2=O)sc1C(=O)N1CCN(c2ccc(F)cc2)CC1,32,-1
CC(=O)Nc1ccc(NC2=CC(=NS(=O)(=O)c3ccccc3)c3ccccc3C2=O)cc1,71*,-2
Cc1nnc2c(NC(=O)C3CCCO3)cccn12 (stereo unspecified),-3,1
COc1ccc(CN2CCc3c([nH]c4ccccc34)C2)cc1C,36,-3
COc1ccc(NC(=O)c2cccc([N+](=O)[O-])c2C)cc1Cl,-3,-5
N#CC1=C(N)C(C#N)(C#N)C(c2ccc(I)cc2)C=C1C1CC1 (stereo unspecified),58*,1
COc1ccccc1OCCNC(=O)c1nc(C)n(C2CCN(C)CC2)c1C,0,3
O=C1C(=O)N(C(c2ccccc2)c2ccccc2)c2ccccc21,92*,0
O=C(c1ccccc1)N1CCCC(c2ccnc(-c3ccccc3)n2)C1 (stereo unspecified),31,-3
Fc1ccc(Nc2nc(-c3ccccc3)cs2)cc1,30,1
COc1ccc(C2c3cc(OC)c(OC)cc3CCN2C(C)=O)cc1 (stereo unspecified),-8,4
CC(Cl)C(=O)Nc1c(-c2ccc(C(F)(F)F)cc2)nc2ccccn12 (stereo unspecified),55*,-5
Oc1ccc(Br)c(C(Nc2ccccn2)c2ccc3cccnc3c2O)c1 (stereo unspecified),100*,-4
Cc1nc2ccccc2n1CC(O)COc1ccc(C(=O)c2ccccc2)cc1 (stereo unspecified),8,-14
